Consider 6 compounds from PubChem BioAssay.

Test [1] is described as follows: small molecules captured by biotinylated probe aFSTL3 – biochemical, small-molecule microarray, fluorescence 635/667, stem cell growth factor project, primary screen (AID 1064).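 Further: measures binding of the biotinylated anti-FSTL3 antibody to printed compounds.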 The following applies: higher = more signal.
The nature of test [2]: binders from COS7 lysate, DM2A8 probe, primary screen, torsin A project, cell lysate, small-molecule microarray, fluorescence 635/667 (AID 1065). Particulars: higher = more signal, COS7 lysate expressing mutant human TOR1A.
Test [3] is described as follows: small molecules captured by biotinylated probe aFGF2 – biochemical, small-molecule microarray, fluorescence 635/667, stem cell growth factor project, primary screen (AID 1067).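 Further: measures binding of biotinylated aFGF2 protein to printed compounds on slides; z-score merges feature fluorescence and signal-to-noise across triplicate slides.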 The following applies: higher = more signal.
Test [4] in a line: small molecules captured by biotinylated probe aFGF10 – biochemical, small-molecule microarray, fluorescence 635/667, stem cell growth factor project, primary screen (AID 1071).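 Further: score merges 667 nm spot intensity and signal to noise from triplicate slides.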 Particulars: higher = more signal.
Test [5] deals with Neurogenic locus notch homolog protein 2 (Homo sapiens) (UniProt Q04721). In words: small molecules binding Notch2 protein – biochemical, small-molecule microarray, 635 nm fluorescence, stem cell growth factors, primary screen (AID 1073). The following applies: higher = more signal.
Test [6] deals with Pro-neuregulin-1, membrane-bound isoform (Homo sapiens) (UniProt Q02297). In words: small molecules binding neuregulin-1 protein – biochemical, small-molecule microarray, fluorescence 635/667, psychiatric disease protein project, primary screen (AID 1075).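 Further: score combines 667 nm spot fluorescence with signal to noise.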 The following applies: NRG1 binding, 635 nm fluorescence, higher = more signal.
The test system of test [7] is Neuregulin-1 EGF-like domain. The test is described as follows: small molecules binding NRG1 EGF domain – biochemical, small-molecule microarray, 635 nm fluorescence, primary screen (AID 1081).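 Further: binding of the protein to compounds printed on small-molecule microarray slides.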 The following applies: higher = more signal.
Test [8] can be described thus: FRG1 expression reporter modulators in myotubes – cell-based, C2C12 myotubes, firefly/Renilla luciferase, luminescence, FRG1 inhibition for FSHD, primary screen (AID 1084). Particulars: FRG1 promoter luciferase, higher = more signal, called active from +8 up or from −8 down.
A short description of test [9]: small molecules captured by biotinylated probe aFST – biochemical, small-molecule microarray, fluorescence 635/667, stem cell growth factor project, primary screen (AID 1086).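 Further: score merges 667 nm fluorescence with signal-to-noise of each printed compound spot.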 The following applies: higher = more signal.
A short description of test [10]: binders of probe aHhip on microarray, primary screen, stem cell growth factor project, biochemical, small-molecule microarray, fluorescence 635/667 (AID 1087).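 Further: score merges spot fluorescence at 667nm with spot signal to noise ratio.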 Particulars: higher = more signal.
The subject of test [11] is PRMT1 (protein arginine N-methyltransferase 1). The test is described as follows: small molecules binding arginine methyltransferase PRMT1 – biochemical, small-molecule microarray, 635 nm fluorescence, primary screen (AID 1088).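 Further: binding of Prmt1 protein to compounds spotted on small-molecule microarray slides.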 The following applies: higher = more signal.
The nature of test [12]: growth effects on S. cerevisiae YJM789 – YJM789 clinical isolate, OD600, 24 h, basal, primary screen (AID 1089).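 Further: growth of clinical yeast isolate S. cerevisiae YJM 789 seeded 1000 cells per well; test concentration not given here.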 The following applies: higher = more signal, called active from +8 up or from −8 down.
Test [13] can be described thus: S. pombe growth modifiers, basal conditions – strain 972, OD600, 24 h, no modulator, primary screen (AID 1090).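 Further: basal condition with compound alone and no growth modifier present; test concentration not given here.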 The following applies: S. pombe 972 growth, higher = more signal, called active from +8 up or from −8 down.
A short description of test [14]: budding yeast growth modifiers under rapamycin – strain BY4716, OD600, 96 h, primary screen (AID 1091). Further: test concentration not given here. The following applies: S. cerevisiae BY4716 + rapamycin, higher = more signal, called active from +8 up or from −8 down.
For test [15], the target named is Torsin-1A-interacting protein 2 (Homo sapiens) (UniProt Q8NFQ8). In words: small molecules binding lysate-expressed LULL1 – cell lysate, human LULL1 lysate, 635/667 nm fluorescence, primary screen (AID 1092).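 Further: probe is lysate of COS7 cells overexpressing human LULL1; score merges per-feature 667 nm fluorescence with signal-to-noise.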 Particulars: small-molecule microarray, hLULL1 lysate binding, 635 nm fluorescence; higher = more signal.
Test [16] is described as follows: optical density change of DRC41 E. coli – strain DRC41, OD650, 24 h, E. coli filamentation project, primary screen (AID 1093).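 Further: MC1000 strain lacking acrAB efflux and sulA so SOS filamentation is blocked; test concentration not given here.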 The following applies: E. coli DRC41 growth, higher = more signal, called active from +8 up or from −8 down.
Test [17] in a line: probe aLefty2 binding to arrayed compounds – biochemical, biotinylated probe, 635/667 nm fluorescence, primary screen (AID 1094).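 Further: score merges spot fluorescence near 667 nm with spot signal-to-noise ratio.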 Particulars: small-molecule microarray, higher = more signal.
The subject of test [18] is Noggin (protein binding on small-molecule microarray). In words: small molecules binding Noggin protein – biochemical, 635/667 nm fluorescence, primary screen (AID 1095).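 Further: score merges 667 nm feature fluorescence with signal to noise over triplicate slides.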 Particulars: 635 nm fluorescence, higher = more signal.
The target in test [19] is Neurogenic locus notch homolog protein 3 (Homo sapiens) (UniProt Q9UM47). The test is described as follows: small molecules binding NOTCH3 protein – biochemical, 635/667 nm fluorescence, primary screen (AID 1096). The following applies: small-molecule microarray, 635 nm fluorescence, higher = more signal.
Test [20] is described as follows: probe aEGFR binding to arrayed compounds – biochemical, biotinylated probe, 635/667 nm fluorescence, primary screen (AID 1097).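 Further: probe is a biotinylated anti-EGFR antibody binding compounds printed on slides; score combines fluorescence near 667 nm and signal to noise of each spot.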 Particulars: small-molecule microarray, higher = more signal.

“And” between values parts separate entries of the source, which are not always exact repeats. Identical values can stand only once. The source made the active and inactive calls.

Sequence of Neurogenic locus notch homolog protein 3 (Homo sapiens) (Q9UM47 whole entry, looked up): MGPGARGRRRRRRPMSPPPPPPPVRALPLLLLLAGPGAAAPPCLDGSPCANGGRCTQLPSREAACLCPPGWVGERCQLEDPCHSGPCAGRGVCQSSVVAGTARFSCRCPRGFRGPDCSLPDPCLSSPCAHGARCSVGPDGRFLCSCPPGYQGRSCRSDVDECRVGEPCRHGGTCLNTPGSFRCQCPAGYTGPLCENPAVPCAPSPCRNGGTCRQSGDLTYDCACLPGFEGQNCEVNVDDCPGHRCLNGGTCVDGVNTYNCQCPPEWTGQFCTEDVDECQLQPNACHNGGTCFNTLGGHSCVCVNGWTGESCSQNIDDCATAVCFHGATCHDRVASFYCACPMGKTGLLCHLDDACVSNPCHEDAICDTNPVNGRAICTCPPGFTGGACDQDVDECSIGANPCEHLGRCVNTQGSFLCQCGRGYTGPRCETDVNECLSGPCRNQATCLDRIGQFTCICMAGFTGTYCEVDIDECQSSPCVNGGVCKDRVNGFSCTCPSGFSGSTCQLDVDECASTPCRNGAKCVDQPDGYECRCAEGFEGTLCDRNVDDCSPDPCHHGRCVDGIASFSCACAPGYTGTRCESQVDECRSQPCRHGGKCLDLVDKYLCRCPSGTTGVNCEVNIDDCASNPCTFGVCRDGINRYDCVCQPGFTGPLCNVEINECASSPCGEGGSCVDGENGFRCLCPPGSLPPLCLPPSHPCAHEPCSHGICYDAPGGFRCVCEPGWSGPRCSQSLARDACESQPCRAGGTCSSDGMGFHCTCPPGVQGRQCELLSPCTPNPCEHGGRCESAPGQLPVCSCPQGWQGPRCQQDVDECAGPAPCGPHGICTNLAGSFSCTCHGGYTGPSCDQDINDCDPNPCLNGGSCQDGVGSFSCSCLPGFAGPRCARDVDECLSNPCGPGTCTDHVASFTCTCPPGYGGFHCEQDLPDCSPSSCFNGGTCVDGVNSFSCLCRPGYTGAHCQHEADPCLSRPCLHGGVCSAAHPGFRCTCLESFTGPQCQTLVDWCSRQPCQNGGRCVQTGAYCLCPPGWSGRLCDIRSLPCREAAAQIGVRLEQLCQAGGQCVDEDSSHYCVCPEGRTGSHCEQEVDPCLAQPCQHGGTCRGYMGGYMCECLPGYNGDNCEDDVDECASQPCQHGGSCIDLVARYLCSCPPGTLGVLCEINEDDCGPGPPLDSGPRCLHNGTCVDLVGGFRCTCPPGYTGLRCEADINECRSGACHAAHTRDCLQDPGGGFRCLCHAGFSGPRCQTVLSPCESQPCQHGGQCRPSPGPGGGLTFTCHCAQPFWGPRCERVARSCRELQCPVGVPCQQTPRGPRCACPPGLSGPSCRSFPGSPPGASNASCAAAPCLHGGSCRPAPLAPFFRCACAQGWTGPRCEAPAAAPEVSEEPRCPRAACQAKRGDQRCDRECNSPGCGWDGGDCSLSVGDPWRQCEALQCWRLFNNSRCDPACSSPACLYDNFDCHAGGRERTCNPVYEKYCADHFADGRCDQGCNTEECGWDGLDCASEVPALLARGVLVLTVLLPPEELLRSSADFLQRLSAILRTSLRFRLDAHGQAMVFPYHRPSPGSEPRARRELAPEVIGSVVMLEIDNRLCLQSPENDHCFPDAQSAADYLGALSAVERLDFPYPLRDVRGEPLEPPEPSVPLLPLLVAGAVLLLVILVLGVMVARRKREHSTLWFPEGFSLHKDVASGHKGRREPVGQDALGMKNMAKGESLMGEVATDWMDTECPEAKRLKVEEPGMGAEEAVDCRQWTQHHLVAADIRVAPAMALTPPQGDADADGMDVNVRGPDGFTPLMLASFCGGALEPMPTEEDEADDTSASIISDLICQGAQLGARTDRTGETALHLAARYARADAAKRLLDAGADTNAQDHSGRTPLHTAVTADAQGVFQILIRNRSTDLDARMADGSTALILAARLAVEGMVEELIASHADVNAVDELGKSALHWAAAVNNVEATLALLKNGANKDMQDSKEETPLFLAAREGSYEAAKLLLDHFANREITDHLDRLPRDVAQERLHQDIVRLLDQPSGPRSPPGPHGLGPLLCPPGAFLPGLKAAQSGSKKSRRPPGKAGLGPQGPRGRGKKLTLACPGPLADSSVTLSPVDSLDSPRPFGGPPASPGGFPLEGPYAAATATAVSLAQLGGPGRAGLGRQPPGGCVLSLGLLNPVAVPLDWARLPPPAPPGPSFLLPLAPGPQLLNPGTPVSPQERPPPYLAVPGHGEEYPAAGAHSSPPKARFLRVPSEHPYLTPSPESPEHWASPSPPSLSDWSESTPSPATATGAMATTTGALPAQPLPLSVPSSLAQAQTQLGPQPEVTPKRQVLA
Sequence of Pro-neuregulin-1, membrane-bound isoform (Homo sapiens) (Q02297 whole entry, looked up, the tested form may be a part, canonical isoform): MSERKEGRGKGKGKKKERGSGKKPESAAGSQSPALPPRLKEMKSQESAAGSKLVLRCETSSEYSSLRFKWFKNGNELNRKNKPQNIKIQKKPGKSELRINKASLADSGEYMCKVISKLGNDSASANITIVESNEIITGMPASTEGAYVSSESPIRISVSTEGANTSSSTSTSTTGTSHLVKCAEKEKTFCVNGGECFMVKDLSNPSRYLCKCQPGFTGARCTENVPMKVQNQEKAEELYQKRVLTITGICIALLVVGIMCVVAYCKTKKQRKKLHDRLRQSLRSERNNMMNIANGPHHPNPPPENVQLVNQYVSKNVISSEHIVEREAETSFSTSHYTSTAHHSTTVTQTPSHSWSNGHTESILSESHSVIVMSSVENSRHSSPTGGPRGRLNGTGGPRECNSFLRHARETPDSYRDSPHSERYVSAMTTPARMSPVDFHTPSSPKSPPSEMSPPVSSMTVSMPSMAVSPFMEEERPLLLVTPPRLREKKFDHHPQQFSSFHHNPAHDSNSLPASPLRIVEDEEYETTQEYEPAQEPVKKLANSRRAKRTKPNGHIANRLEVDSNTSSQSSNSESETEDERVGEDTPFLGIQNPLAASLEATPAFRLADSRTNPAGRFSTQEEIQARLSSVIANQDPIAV
Sequence of Torsin-1A-interacting protein 2 (Homo sapiens) (Q8NFQ8 whole entry, looked up): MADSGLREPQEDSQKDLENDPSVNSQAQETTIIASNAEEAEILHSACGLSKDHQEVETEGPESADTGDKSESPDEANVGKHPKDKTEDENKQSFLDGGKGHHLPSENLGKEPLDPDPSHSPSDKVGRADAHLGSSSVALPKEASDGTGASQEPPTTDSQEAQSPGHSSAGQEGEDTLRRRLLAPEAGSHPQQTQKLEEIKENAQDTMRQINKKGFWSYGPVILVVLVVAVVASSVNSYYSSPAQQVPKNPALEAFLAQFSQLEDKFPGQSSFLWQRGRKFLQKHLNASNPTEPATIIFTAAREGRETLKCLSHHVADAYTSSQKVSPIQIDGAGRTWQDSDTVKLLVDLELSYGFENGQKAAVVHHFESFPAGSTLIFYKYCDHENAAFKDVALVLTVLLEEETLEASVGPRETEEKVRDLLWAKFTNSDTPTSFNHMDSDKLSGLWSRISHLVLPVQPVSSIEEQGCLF

`C[N+](C)(C)CCCCNC(=O)[C@@H]1C[C@@H]2C(=O)N[C@@H](CCCC[N+](C)(C)C)C(=O)N2[C@@H]1c1cccc(OCCO)c1`: the composite z-score in test [1] is -0.0301 and -0.304; in [2], 2.1 and 2.23; in test [3] it was -0.0909 and -0.0573; in [4], 1.07 and 1.2; in [5] it was 0.556 and 0.0462; in test [6], -0.181 and -0.179. Further, the composite z-score in test [7] was 1.07 and 1.16; in test [9] it was 0.311 and 0.464; in test [10] it was 0.463 and -0.0994; in [11], 1.53 and 0.995; in test [15], 0.864 and 2.09; in test [17], 0.387 and 0.268. Also, the composite z-score in [18] was 2.03 and 1.71; in test [19], 1.05 and 1.09; in test [20], 0.399 and 0.56. Also, the z-score in test [8] is -0.101 (inactive) and 0.844 (inactive); in [12], 1.27 (inactive) and 0.389 (inactive); in [13], -0.352 (inactive) and -0.297 (inactive); in test [14] it was -0.483 (inactive) and -1.92 (inactive); in [16], 0.616 (inactive) and 0.374 (inactive).

With `COC(=O)C1=C2N(Cc3ccccc3)C(C)=C(C(=O)OC)[C@@H](c3ccccc3)N2C(=O)[C@](O)(C(=O)OC)C1`, the composite z-score in test [1] was -0.416 and -0.485; in test [2] it was 0.969 and 0.932; in test [3] it was -0.166 and -0.0477; in [4], 0.0291 and 0.291; in test [5], 1.12 and 0.305; in [6] it was 0.598 and -0.247. Further, the composite z-score in [7] is 1.09 and -0.265; in [9], 0.084 and 0.0516; in test [10], 0.065 and -0.0237; in test [11], 0.691 and 0.144; in test [15], 1.8 and -0.466; in test [17], -0.142 and -0.235. Moreover, the composite z-score in test [18] was 1.14 and 0.796; in [19], 0.81 and 0.263; in [20], -0.142 and -0.133. The z-score in [8] was -0.0085 (inactive) and 0.0331 (inactive); in test [12], -0.149 (inactive) and -0.0628 (inactive); in test [13], -0.925 (inactive) and -0.134 (inactive); in test [14], -1.34 (inactive) and -0.299 (inactive); in test [16], 0.788 (inactive) and -0.0132 (inactive).

Regarding `CCOC(=O)NN=C1C[C@@H](O)[C@@H](O)[C@@H]2[C@@H]3C(=O)N(Cc4ccccc4)C(=O)[C@@H]3CC[C@@H]12`, the composite z-score was -0.629 in test [1]; 0.0854 in test [2]; -0.202 in test [3]; 0.295 in test [4]; 0.388 in test [5]; 0.318 in test [6]. For the same compound, the composite z-score in test [7] is -0.026; in test [9], -0.0089; in [10] it was -0.0391; in [11], 0.249; in test [15], -0.572; in [17], -0.217. Further, the figures for the composite z-score in [18], in [19] and in test [20] were 0.406, 0.639 and -0.282, respectively. Moreover, the z-score in test [8] is -0.0833 (inactive); in test [12], 0.872 (inactive); in [13], 0.117 (inactive); in test [14] it was 0.552 (inactive); in test [16] it was -1.68 (inactive).

Regarding `C=CCN1C(=O)[C@]2(O[C@H](CCn3cc(CCO)nn3)[C@@H]([Si](C)(C)c3ccc(OC)cc3)[C@@H]2C)c2cc(N3C(=O)c4cccc5cccc3c45)ccc21`, the composite z-score in [1] is -0.298 and -0.359; in test [2], 1.1 and -0.4; in [3], -0.0069 and -0.0563; in test [4], 0.678 and 0.735; in test [5], 0.285 and 0.226; in test [6] it was 1.19 and 0.465. The composite z-score in [7] is 1.03; in test [9], 0.115 and -0.305; in test [10] it was -0.0618 and 0.157; in [11] it was 1.27 and 1.46; in [15] it was 1.73 and 1.57; in test [17] it was -0.166 and -0.177. Moreover, the composite z-score in [18] was 0.708 and 0.778; in test [19], 0.644 and 0.979; in test [20] it was -0.0828 and -0.238. Moreover, the z-score in test [8] is -2.77 (inactive) and -2.7 (inactive); in test [12], 1.25 (inactive) and 0.648 (inactive); in [13] it was 1.82 (inactive) and 1.64 (inactive); in test [14], 36.8 (active) and 36.6 (active); in test [16], 1.43 (inactive) and 0.793 (inactive).

Take `C=CCN(CCCCC)C(=O)C(c1cccs1)N(C(=O)/C=C\C(=O)O)c1ccc(CCO)cc1` (stereo not given): the composite z-score in [1] was 0.786 and 0.657; in test [2], -1.96 and -1.13; in [3], -0.182 and -0.201; in [4] it was -0.507 and -1.34; in [5] it was -1.77 and -0.81; in [6] it was 0.279 and -0.706. Besides, the composite z-score in test [7] was 1.53 and 1.51; in test [9] it was -0.713 and -0.498; in test [10] it was 0.106 and -0.274; in test [11] it was 0.275 and -0.0988; in test [15] it was 1.64 and 0.636; in [17] it was -0.254 and -0.0927. For the same compound, the composite z-score in test [18] is -1.9 and -1.27; in test [19], -1.01 and -1.02; in test [20], -0.309 and -0.313. Also, the z-score was 0.349 (inactive) and 0.348 (inactive) in test [8]; 0.472 (inactive) and 0.0638 (inactive) in test [12]; -0.265 (inactive) and 0.206 (inactive) in test [13]; 0.499 (inactive) and 0.494 (inactive) in test [14]; 0.295 (inactive) and -0.109 (inactive) in test [16].

Turning to `C=CCN(C(=O)C1N(CCCCCCO)C(=O)C2C(C(=O)O)C3C=CC21O3)c1ccc(OC)cc1` (stereo not given), the composite z-score in [1] was 0.859 and 1.23; in test [2] it was -0.585 and -0.754; in test [3] it was -0.241 and -0.18; in test [4], -2.33 and -1.4; in test [5], -2.07 and -1.8; in test [6] it was 1.12 and -1.47. The composite z-score is 0.786 and -1.16 in test [7]; -0.718 and -0.496 in [9]; -0.126 and 0.0623 in test [10]; -0.176 and -1.86 in [11]; 3.53 and 3.04 in test [15]; 0.259 and 0.337 in test [17]. For the same compound, the composite z-score in test [18] is -2.89 and -3.12; in test [19] it was -0.602 and -1.35; in [20], -0.267 and -0.241. For the same compound, the z-score in test [8] is 0.608 (inactive) and 0.789 (inactive); in test [12], -0.943 (inactive) and -0.7 (inactive); in test [13], -2.12 (inactive) and -1.62 (inactive); in [14], -1.2 (inactive) and -0.708 (inactive); in test [16], 2.3 (inactive) and 1.01 (inactive).
